# According to ChEMBL document CHEMBL2218924, “A broad activity screen in support of a chemogenomic map for kinase signalling research and drug discovery” (Biochem J, 2013):
# Assays:
# [1] = target: Tyrosine-protein kinase SYK (Homo sapiens) (UniProt P43405); settings: at 10 µM
# [2] = target: T1, Serine/threonine-protein kinase TAO1 (Homo sapiens) (UniProt Q7L7X3); settings: at 10 µM
# T1 sequence (whole entry): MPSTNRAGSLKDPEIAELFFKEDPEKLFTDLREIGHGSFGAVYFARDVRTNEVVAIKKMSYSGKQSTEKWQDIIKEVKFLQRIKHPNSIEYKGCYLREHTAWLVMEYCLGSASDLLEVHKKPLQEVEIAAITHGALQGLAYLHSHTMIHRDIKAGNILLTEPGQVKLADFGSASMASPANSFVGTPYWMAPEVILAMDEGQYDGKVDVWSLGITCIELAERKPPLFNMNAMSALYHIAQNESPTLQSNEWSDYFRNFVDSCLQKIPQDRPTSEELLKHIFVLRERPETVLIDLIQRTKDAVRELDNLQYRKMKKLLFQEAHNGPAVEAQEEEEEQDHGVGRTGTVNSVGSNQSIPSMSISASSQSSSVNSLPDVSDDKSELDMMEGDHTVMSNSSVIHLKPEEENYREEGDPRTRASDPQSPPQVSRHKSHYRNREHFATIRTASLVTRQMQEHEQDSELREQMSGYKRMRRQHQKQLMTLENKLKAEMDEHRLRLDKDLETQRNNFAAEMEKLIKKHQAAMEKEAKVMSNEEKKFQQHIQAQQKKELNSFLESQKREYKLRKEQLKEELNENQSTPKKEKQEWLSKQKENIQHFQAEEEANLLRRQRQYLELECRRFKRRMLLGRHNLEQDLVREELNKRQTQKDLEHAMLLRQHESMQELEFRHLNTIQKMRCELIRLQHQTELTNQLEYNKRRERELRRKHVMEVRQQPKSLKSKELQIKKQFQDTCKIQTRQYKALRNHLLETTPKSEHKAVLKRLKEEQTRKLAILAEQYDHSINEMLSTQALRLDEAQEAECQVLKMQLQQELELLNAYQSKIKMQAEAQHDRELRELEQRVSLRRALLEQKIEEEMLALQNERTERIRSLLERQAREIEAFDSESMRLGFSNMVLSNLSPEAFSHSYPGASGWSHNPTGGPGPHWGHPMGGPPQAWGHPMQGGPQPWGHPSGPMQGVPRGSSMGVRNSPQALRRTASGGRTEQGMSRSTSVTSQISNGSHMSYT
# [3] = target: T2, Serine/threonine-protein kinase TAO2 (Homo sapiens) (UniProt Q9UL54); settings: at 10 µM
# T2 sequence (whole entry): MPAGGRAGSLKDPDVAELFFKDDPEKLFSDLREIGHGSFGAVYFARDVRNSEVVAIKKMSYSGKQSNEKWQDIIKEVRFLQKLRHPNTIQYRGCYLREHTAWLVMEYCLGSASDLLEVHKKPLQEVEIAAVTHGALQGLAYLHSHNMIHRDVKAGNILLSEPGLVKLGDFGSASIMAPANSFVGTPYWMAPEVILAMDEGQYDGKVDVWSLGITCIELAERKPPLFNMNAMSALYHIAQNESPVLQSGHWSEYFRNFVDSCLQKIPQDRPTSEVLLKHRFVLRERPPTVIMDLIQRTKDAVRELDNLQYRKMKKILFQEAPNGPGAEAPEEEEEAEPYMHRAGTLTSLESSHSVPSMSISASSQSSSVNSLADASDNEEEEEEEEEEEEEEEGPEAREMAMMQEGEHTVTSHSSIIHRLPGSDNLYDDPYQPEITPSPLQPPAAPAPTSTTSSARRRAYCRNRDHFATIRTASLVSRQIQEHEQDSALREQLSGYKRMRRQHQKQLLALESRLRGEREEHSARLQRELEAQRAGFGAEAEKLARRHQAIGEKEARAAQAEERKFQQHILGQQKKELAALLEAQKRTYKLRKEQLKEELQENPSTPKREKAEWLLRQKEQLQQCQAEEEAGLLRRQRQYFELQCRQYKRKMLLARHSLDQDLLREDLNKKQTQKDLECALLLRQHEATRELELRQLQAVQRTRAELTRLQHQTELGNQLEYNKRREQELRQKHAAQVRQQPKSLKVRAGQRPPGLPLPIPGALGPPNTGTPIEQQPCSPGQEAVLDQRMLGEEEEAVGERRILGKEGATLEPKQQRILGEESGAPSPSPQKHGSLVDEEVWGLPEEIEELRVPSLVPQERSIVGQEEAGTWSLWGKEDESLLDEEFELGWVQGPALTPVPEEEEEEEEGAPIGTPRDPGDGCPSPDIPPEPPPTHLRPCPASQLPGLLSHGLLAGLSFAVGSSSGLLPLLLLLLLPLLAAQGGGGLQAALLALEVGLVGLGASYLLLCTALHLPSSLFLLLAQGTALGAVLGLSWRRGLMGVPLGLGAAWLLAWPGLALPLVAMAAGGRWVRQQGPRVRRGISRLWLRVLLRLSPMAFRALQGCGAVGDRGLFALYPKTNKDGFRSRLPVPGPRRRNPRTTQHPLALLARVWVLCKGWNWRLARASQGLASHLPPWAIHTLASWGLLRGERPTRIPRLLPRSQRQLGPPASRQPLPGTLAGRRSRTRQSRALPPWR
# [4] = target: T3, Serine/threonine-protein kinase TBK1 (Homo sapiens) (UniProt Q9UHD2); settings: at 1 µM
# T3 sequence (whole entry): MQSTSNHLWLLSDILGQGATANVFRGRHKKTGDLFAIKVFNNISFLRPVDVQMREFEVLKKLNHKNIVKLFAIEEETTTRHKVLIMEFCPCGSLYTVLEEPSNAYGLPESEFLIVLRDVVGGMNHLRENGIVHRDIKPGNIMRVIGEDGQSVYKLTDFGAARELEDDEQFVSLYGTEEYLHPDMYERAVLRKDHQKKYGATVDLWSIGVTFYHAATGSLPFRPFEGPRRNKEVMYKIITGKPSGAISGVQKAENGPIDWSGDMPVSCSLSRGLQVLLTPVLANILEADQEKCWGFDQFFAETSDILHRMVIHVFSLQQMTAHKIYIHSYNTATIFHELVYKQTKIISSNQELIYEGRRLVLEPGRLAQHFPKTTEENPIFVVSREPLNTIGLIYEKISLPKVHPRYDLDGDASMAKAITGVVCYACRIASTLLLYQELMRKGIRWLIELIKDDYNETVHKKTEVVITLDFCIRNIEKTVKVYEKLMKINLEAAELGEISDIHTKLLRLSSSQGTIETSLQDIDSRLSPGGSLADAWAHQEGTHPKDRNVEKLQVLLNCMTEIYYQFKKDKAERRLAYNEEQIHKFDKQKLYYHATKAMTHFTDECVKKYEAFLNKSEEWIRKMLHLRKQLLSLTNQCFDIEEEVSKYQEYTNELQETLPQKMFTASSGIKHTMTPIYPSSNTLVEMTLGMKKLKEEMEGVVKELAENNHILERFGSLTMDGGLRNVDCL
# [5] = target: T3, Serine/threonine-protein kinase TBK1 (Homo sapiens); settings: at 10 µM
# [6] = target: T4, TGF-beta receptor type-1 (Homo sapiens) (UniProt P36897); settings: at 1 µM
# T4 sequence (whole entry): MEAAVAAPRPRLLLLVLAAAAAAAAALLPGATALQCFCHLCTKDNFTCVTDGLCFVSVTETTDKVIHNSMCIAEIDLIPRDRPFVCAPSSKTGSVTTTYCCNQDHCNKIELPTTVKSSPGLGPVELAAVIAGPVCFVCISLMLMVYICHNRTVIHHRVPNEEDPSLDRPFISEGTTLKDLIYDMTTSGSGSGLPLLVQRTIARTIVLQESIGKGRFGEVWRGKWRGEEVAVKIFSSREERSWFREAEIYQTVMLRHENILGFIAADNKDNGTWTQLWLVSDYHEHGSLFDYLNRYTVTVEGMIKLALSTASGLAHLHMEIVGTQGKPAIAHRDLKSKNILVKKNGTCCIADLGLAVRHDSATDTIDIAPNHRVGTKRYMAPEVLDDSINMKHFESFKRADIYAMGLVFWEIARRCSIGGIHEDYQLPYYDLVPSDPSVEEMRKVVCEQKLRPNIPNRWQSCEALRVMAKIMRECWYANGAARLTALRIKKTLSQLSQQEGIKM
# [7] = target: T4, TGF-beta receptor type-1 (Homo sapiens); settings: at 10 µM
# [8] = target: T5, Inhibitor of nuclear factor kappa-B kinase subunit alpha (Homo sapiens) (UniProt O15111); settings: at 1 µM
# T5 sequence (whole entry): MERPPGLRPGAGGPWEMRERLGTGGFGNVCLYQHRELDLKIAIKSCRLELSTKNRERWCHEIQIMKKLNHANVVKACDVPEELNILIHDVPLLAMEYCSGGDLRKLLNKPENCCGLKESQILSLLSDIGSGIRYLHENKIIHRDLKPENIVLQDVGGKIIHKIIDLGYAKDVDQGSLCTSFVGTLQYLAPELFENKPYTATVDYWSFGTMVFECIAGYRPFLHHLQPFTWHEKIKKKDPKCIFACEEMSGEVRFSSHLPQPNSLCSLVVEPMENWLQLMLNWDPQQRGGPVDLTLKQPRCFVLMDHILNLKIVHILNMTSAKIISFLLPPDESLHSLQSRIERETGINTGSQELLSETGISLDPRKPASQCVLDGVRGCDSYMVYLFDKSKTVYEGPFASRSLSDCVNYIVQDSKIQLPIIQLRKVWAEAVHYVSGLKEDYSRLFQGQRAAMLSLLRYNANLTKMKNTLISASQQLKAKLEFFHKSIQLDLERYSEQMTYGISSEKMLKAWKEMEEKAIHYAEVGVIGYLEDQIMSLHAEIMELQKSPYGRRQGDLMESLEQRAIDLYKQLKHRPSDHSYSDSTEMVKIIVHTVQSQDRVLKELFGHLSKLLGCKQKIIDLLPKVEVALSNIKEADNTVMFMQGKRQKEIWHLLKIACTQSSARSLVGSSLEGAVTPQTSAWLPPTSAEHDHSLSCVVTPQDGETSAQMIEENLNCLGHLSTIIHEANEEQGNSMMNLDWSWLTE
# [9] = target: T5, Inhibitor of nuclear factor kappa-B kinase subunit alpha (Homo sapiens); settings: at 10 µM
# [10] = target: T6, Inhibitor of nuclear factor kappa-B kinase subunit beta (Homo sapiens) (UniProt O14920); settings: at 1 µM
# T6 sequence (whole entry): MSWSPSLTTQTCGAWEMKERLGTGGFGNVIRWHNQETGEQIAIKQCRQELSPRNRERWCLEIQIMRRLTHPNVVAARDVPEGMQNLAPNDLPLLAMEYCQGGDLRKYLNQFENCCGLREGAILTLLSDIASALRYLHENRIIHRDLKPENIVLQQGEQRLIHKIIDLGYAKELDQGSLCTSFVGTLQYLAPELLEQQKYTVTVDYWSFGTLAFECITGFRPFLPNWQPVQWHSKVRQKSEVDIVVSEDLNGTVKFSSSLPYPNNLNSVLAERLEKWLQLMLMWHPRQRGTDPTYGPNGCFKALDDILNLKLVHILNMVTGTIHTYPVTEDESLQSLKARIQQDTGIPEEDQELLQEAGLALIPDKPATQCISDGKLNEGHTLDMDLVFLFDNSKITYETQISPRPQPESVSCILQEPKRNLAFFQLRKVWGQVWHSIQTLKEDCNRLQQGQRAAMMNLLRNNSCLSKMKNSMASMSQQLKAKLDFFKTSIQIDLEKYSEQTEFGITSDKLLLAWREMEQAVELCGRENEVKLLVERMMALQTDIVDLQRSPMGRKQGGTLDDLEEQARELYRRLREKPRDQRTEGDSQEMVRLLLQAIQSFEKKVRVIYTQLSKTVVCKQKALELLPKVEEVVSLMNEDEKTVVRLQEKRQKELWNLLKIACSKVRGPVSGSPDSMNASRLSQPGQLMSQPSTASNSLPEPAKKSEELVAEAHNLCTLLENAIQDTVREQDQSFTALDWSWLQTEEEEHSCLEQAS
# [11] = target: T6, Inhibitor of nuclear factor kappa-B kinase subunit beta (Homo sapiens); settings: at 10 µM
smiles,measurement,setting,value
COc1cc2c(cc1OC)-c1n[nH]c(Nc3cccc(F)c3)c1C2,residual activity,[1],76%
same,residual activity,[2],61%
same,residual activity,[3],78%
same,residual activity,[4],52%
same,residual activity,[5],43%
same,residual activity,[6],78%
same,residual activity,[7],66%
same,residual activity,[8],109%
same,residual activity,[9],112%
same,residual activity,[10],101%
same,residual activity,[11],110%
